Source: PubChem BioAssay
In the library only some 1.7% were active in any assay of this set; here they are far more common.
KCNH2 WT inh = qHTS for Inhibitors of KCHN2 3.1: Wildtype qHTS. U2OS, BacMam KCNH2, thallium flux FluxOr; active compounds read low. 340,000 compounds, 0.37% hits. Voltage-gated inwardly rectifying potassium channel KCNH2 (Homo sapiens), Q12809. activity change, % at 1.84 µM;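 active = maximum activity change below -70%; inconclusive = maximum activity change between -70% and -50%; inactive = maximum activity change above -50%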
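U2OS cells were transduced with wild-type KCNH2 virus (2.03 x 10^8 / mL) for 4 h at room temperature, then cultured overnight at 37 C. Thallium flux was read with FluxOr dye. Rate constants were normalized to DMSO controls.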
FBPA coupling cs = qHTS Assay for Inhibitors of Fructose-1,6-bisphosphate Aldolase from Giardia Lamblia: Coupling assay counterscreen; coupling enzyme system counterscreen, AmpLite Red fluorescence; activity change, negative = inhibition, % at 58.2 µM, hits read low; 290,000 compounds, 0.67% hits; in the data active = activity change below about -30%
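Counterscreen lacking aldolase: glyceraldehyde-3-phosphate coupling-enzyme reagent preincubated 10 min at RT with compound (at 57.5 uM final), then substrate/coupling system with AmpLite Red added; fluorescence read at 525/598 nm after 20 min RT.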
KCNH2 3.1 inh = qHTS for Inhibitors of KCHN2 3.1: Mutant qHTS; U2OS KCNH2 3.1, thallium flux FluxOr; active compounds read low; activity change, % (tested at about 1.8 µM); 340,000 compounds, 0.95% hits;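 active = maximum activity change below -70%; inconclusive = maximum activity change from -70% to -50%; inactive = maximum activity change above -50%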;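 note: thallium influx rate constant from kinetic fluorescence after stimulation buffer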
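Thallium flux read-out: FluxOr dye with Red40 quencher in HBSS/HEPES, 45 min at RT. Rate constants from kinetic reads were normalized to positive and negative DMSO controls. Cells: U2OS virally expressing the 3.1 isoform.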
Giardia killer = Small Molecules that selectively kill Giardia lamblia: qHTS. Giardia lamblia trophozoite viability. activity change, % at 7.66 µM, hits read low. 340,000 compounds, 0.15% hits. AID 540267, 2011; in the data active = activity change below about -80%; inconclusive = between about -30% and that limit;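 note: parasites exposed to compound for two days anaerobically before the ATP read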
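Each well holds 100 Giardia trophozoites and compound. After two days (48 hrs) at 37 deg C in anaerobic conditions, ATP is quantified by luminescence.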
USP1-UAF1 inh = Inhibitors of USP1/UAF1: Primary Screen | Ubiquitin carboxyl-terminal hydrolase 1 (Homo sapiens), O94782 | recombinant USP1/UAF1, Ub-Rhodamine cleavage fluorescence | Potency, µM (titrated, usually from 57.1 µM), hits mostly inhibitors | 390,000 compounds, 0.23% hits; active = well fitted inhibition curve with a large enough effect; inconclusive = small, poorly fitted or top-dose-only effect; inactive = no such curve, though single readings can be large or run the other way; note: nearly all actives have a fitted effect of over 60% in size
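In this screen, compounds sit with the deubiquitinase complex (1nM) for 15 min at room temperature before Ub-Rho is added at 150nM final. Fluorescence rise is then followed for 6 reads every 60 seconds.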
Each line names hits and unclear results; the compound was inactive in the other large screens.

Cc1ccc(S(=O)(=O)Nc2cccc3ncccc23)s1	FBPA coupling cs -40
O=C(Nc1nncs1)c1cc(-c2ccco2)nc2ccccc12	KCNH2 WT inh -72.7 (no result: FBPA coupling cs)
FC(F)(F)c1cccc(-c2nc3nc(Cl)c(Cl)nc3[nH]2)c1	FBPA coupling cs -36
COc1cc(C)c2c(c1C=O)Oc1c(c(C)c(O)c3c1C(O)OC3=O)OC2=O (configuration not stated)	USP1-UAF1 inh 16µM
COc1cccc(NC(=O)CCC2CCN(C(=O)C(OC)c3ccccc3)CC2)c1 (configuration not stated)	USP1-UAF1 inh inconclusive (no result: FBPA coupling cs, Giardia killer)
OCC1(Cc2ccccc2)CCN(Cc2ccc(-c3ccco3)cc2)CC1	KCNH2 3.1 inh -85.1
COc1ccc(CC2(CO)CCN(Cc3cccn3-c3ccccn3)CC2)cc1	KCNH2 WT inh inconclusive, KCNH2 3.1 inh -108.4
O=C(O)c1cncc(Br)c1	none
O=C(NNc1c(Cl)cccc1Cl)c1sc2ccccc2c1Cl	none (no result: KCNH2 WT inh, FBPA coupling cs, KCNH2 3.1 inh, USP1-UAF1 inh)
CC(C)CCNC(=O)C12CN(Cc3ccccc3)CC1C(c1ccc([N+](=O)[O-])cc1)=NO2 (configuration not stated)	KCNH2 3.1 inh -106.8
COC(=O)c1c(C)[nH]c(O)c1C=Nc1ccc(C#N)cc1	FBPA coupling cs -36 (no result: KCNH2 WT inh)
N#Cc1ccc(CS(=O)(=O)c2nc3ccccc3s2)cc1	none (no result: KCNH2 WT inh, KCNH2 3.1 inh, Giardia killer, USP1-UAF1 inh)
Cc1ccccc1OCC(O)CN1CCN(CC(O)COc2ccccc2C)CC1 (configuration not stated)	USP1-UAF1 inh inconclusive
CCN(C(=O)COC(=O)C(c1ccccc1)c1ccccc1)c1c(N)n(Cc2ccccc2)c(=O)[nH]c1=O	none (no result: FBPA coupling cs)
Cc1ccc(C)c2c1NC(C(=O)O)C1CC=CC21 (configuration not stated)	none (no result: KCNH2 WT inh, FBPA coupling cs, KCNH2 3.1 inh, USP1-UAF1 inh)
CNc1ccc(Br)cc(C(=O)/C=C/c2cccc(OC)c2)c1=O	USP1-UAF1 inh inconclusive
COc1cc(C(C#N)N2CCOCC2)ccc1O (configuration not stated)	FBPA coupling cs -34.8
CCCNC(=O)c1ccc(N2CCC3(CC2)CC(c2ccccc2)=NO3)c(NC(=O)c2ccco2)c1	KCNH2 WT inh inconclusive
O=C1C=CC(=O)c2c(O)c(Cl)c(Cl)c(O)c21	FBPA coupling cs -90.0 (no result: KCNH2 WT inh, KCNH2 3.1 inh, Giardia killer, USP1-UAF1 inh)
OC(COc1ccc(F)cc1Cl)CN1CCC(Cc2ccccc2)CC1 (configuration not stated)	KCNH2 WT inh inconclusive, KCNH2 3.1 inh -93.1
CCC[C@H](NC(=O)[C@H](Cc1ccc(O[S+](=O)([O-])O)cc1)NC(=O)OC(C)(C)C)C(=O)NCC(=O)N[C@@H](Cc1c[nH]c2ccccc12)C(=O)N[C@@H](CCC)C(=O)N[C@@H](CC(=O)OCCc1ccccc1)C(=O)O	none (no result: KCNH2 WT inh, KCNH2 3.1 inh, Giardia killer, USP1-UAF1 inh)
Cn1c(=O)[nH]c(=O)c2c1nc(SCCN1CCCCC1)n2CCCc1ccccc1	none
Cc1c(C(=O)c2ccc(Cl)c([N+](=O)[O-])c2)c2ccccn2c1CCC#N	none
CCOc1cccc(CN2CCCC(C(=O)c3cc(Cl)ccc3OC)C2)c1O (configuration not stated)	KCNH2 WT inh -105.0, KCNH2 3.1 inh -115.0
CCOc1ccccc1CNc1nc2nc(C)cc(C)n2n1	none (no result: KCNH2 WT inh, FBPA coupling cs, KCNH2 3.1 inh, Giardia killer)
Cc1cc(OCC(O)CN2CCc3ccccc3C2)ccc1Cl (configuration not stated)	KCNH2 3.1 inh -80
COc1ccc(OC)c2c(C)cc(NCCN3CCOCC3)nc12	FBPA coupling cs -30
CC(NC(=O)CCc1ccccc1)c1ccc2c(c1)OCO2 (configuration not stated)	KCNH2 WT inh -142
Cc1nc2ccccc2c(=O)n1/N=C/c1ccc2ccccc2c1O	FBPA coupling cs -32.2
CCCCN1C(=O)/C(=C/C=C2\SCCN2C)SC1=S	none
O=C(Nc1ccc(NC(=O)c2ccc(Br)cc2)c(Cl)c1)c1ccc(Br)cc1	none (no result: KCNH2 WT inh, FBPA coupling cs, KCNH2 3.1 inh, Giardia killer)
CC(C)[C@@H](CC(=O)N[C@@H]1CCCC[C@H]1C(=O)N[C@H](CC(=O)N[C@@H](CCC(=O)O)CC(=O)O)Cc1ccccc1)NC(=O)C[C@H](Cc1c[nH]c2ccccc12)NC(=O)[C@@H]1CNCC[C@H]1N	none (no result: KCNH2 WT inh, KCNH2 3.1 inh, Giardia killer, USP1-UAF1 inh)
CNc1ccc(Br)cc(C(=O)/C=C/c2ccc(OC)cc2OC)c1=O	FBPA coupling cs -39
